# In the library only some 7.3% were active in any assay of this set; here they are far more common.
# Rab9 prom act: qHTS Assay for Rab9 Promoter Activators. AID 485297, 2010. Potency, µM (doses to about 9.22 µM), usual class: activators. 320,000 compounds, 2.8% hits. Huh7 Rab9 promoter-luciferase reporter, luminescence, 24 h; also: nearly all actives have a fitted effect of over 60% in size
#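 Steps: seed 1500 Huh7 Rab9-luc cells per well, rest 2 h at 37 °C; add compound in DMSO; incubate 24 h; add luciferase reagent, 10 min ambient; read luminescence.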
# SMN2 splice enh: qHTS Assay for Enhancers of SMN2 Splice Variant Expression. HEK293 SMN2-luciferase splicing reporter, luminescence, 30-36 h. Potency, µM (highest dose often 46.1 µM), actives largely listed as activators. 210,000 compounds, 2.8% hits. AID 1458, 2008; also: nearly all actives have a fitted effect of over 55% in size
#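 HEK293 cells carry an SMN2 […]–luciferase reporter in which exon 7 inclusion puts luciferase in frame. Cells were plated 10-12 h before compound addition, then incubated 30-36 h at 37C. ONE-Glo luminescence was read; sodium butyrate at 4.5 mM final served as control.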
# FLuc counter: qHTS profiling assay for firefly luciferase inhibitor/activator using purifed enzyme and Km concentrations of substrates (counterscreen for miR-21 project); purified FLuc, Km substrates, luminescence inhibition; Potency, µM (doses to about 57.5 µM), most hits filed as inhibitors; 360,000 compounds, 6.9% hits; also: nearly all actives have a fitted effect of over 55% in size
# Target sequence (P08659 whole entry, looked up): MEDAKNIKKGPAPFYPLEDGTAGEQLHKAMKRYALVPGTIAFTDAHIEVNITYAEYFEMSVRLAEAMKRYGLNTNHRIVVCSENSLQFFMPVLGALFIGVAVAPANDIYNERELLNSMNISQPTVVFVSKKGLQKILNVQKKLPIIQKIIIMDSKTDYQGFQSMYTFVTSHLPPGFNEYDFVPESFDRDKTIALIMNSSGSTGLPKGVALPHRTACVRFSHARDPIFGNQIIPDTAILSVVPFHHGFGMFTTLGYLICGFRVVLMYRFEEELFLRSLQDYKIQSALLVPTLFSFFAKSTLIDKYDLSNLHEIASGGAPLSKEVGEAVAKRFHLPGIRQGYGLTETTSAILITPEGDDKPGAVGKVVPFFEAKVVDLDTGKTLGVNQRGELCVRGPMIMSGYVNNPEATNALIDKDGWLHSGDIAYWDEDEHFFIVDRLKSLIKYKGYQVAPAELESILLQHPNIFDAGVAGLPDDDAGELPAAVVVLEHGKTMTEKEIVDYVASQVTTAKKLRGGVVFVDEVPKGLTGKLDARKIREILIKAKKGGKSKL
#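 Biochemical qHTS of compounds, final roughly 60 µM downward over six points, against 10 nM purified firefly luciferase using Km concentrations of substrates (10 uM D-luciferin, 10 uM ATP) in Tris acetate pH 7.5 buffer; luminescence output.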
# NPC1 promoter act: qHTS Assay for NPC1 Promoter Activators; Huh7 NPC1 promoter luciferase reporter, 24 h; Potency, µM (titrated, usually from 9.22 µM), actives largely listed as activators; 320,000 compounds, 2.4% hits; AID 485313, 2010; also: nearly all actives have a fitted effect of over 60% in size
#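 Stable NPC1-promoter luciferase Huh7 line; cpd (DMSO) 24 h, 37 °C, 5% CO2; Amplite luciferase reagent 10 min RT; luminescence readout. qHTS format.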
# ELG1 genotoxic: qHTS screen for small molecules that induce genotoxicity in human embryonic kidney (HEK293T) cells expressing luciferase-tagged ELG1 | HEK293T ELG1-luciferase reporter, luminescence, 16 h | Potency, µM (titrated, usually from 46 µM), actives largely listed as activators | 330,000 compounds, 1.3% hits | AID 504466, 2011; also: nearly all actives have a fitted effect of over 60% in size
#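 Luminescence read-out: rising ELG1-luciferase signal, reflecting elevated ELG1 protein under genetic stress, flags genotoxic compounds. Cells were treated for 16 hr at 37 °C before ONE-Glo detection.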
# Luc counter: Counterscreen for Luciferase (Kinase-Glo TM) Inhibition | Kinase-Glo luciferase, ATP luminescence, 8 min | AID 1379, 2008 | Luciferin 4-monooxygenase (Photuris pensylvanica), Q27757 | 200,000 compounds, 0.28% hits | Potency, µM (top dose mostly 38.3 µM), usual class: inhibitors; also: nearly all actives have a fitted effect of over 60% in size
#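 Recombinant Kinase-Glo luciferase, 10 uM ATP (linear range), luciferin; imidazole pH 7.2 / KCl / MgCl2 / Tween / BSA buffer; 8 min RT; luminescence.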
# Numbers stand for hits; . = inactive; ? = inconclusive; / = no result shown; [ ] = dose if it differs, or a comment. Calls follow the shape of the dose curve; as a rule, active = well fitted curve in the direction sought with a large enough effect; inconclusive = small, poorly fitted or top-dose-only effect, or another doubt; inactive = no such curve, though single readings can be large; an effect the other way counts as inactive or inconclusive.
SMILES,Rab9 prom act,SMN2 splice enh,FLuc counter,NPC1 promoter act,ELG1 genotoxic,Luc counter
O=C(CCNc1cccc(Cl)c1)c1cccs1,.,.,?,.,.,.
COc1cc(Br)ccc1C1C(C(=O)Nc2ccc(C)cc2C)=C(C)Nc2nnnn21 (configuration not stated),/,.,.,/,/,/
Cc1ccc(NC(=O)c2scc3c2CCCC3)cc1,1.78µM,1.41µM,0.477µM,3.98µM,1.84µM,.
Cc1csc(NC(=O)c2cc3c(s2)CCC3)n1,?,0.794µM,0.849µM,0.631µM,?,?
Cc1ccc(Nc2c(-c3ccc(N4CCOCC4)cc3)nc3ccc(C)cn23)cc1,/,.,.,/,/,/
COCCNC(=O)c1ccc2c3n(nc2c1)-c1ccc(Cl)cc1CO3,3.5µM,/,8.5µM,1.4µM,?,/
O=C(Nc1ccccc1)OCc1cc(-c2ccccc2Cl)on1,.,?,13µM,.,.,.
CC(=O)c1ccc(N2Cc3ccccc3C2=NC(=O)c2cccs2)cc1,?,14µM,?,?,?,.
Cc1cccc(-n2ncc3c(Nc4c(C)n(C)n(-c5ccccc5)c4=O)ncnc32)c1,.,.,.,.,.,.
Cc1ccc(-c2csc(NC(=O)c3ccco3)n2)cc1C,4µM,/,8.5µM,2.2µM,?,/
CCCc1ccc(C(=O)Cn2nc(C(=O)O)c3ccccc3c2=O)cc1,.,.,?,.,.,.
CCc1ccc2nc(N3CCN(C(=O)c4ccco4)CC3)sc2c1,/,/,11µM,/,/,/
COc1cc(SC)ccc1C(=O)NCC1CCCCC1,.,/,15µM,.,?,/
O=C(Cc1cccs1)Nc1ccc(-c2nc3ccccc3[nH]2)cc1,1.6µM,18µM,1.5µM,1.8µM,?,.
CCn1ccc(C(=O)Oc2ccc(C(C)C)cc2)n1,.,.,2.69µM,.,?,.
COc1cc2c(C(=O)N(C)c3cc(Cl)ccc3OC)cn(CC(C)C)c(=O)c2cc1OC,/,.,.,/,/,/
Cc1ccc(Cl)cc1N1CCN(C(=O)c2cc3c(-c4ccccc4F)nn(C)c3s2)CC1,/,.,.,/,/,/
Cc1nn(-c2ccccc2)c2c1C(c1cccs1)C(C#N)=C(N)O2 (configuration not stated),.,.,15µM,.,.,.
CCC1Sc2ccccc2N(CC(=O)NC2CCCC2)C1=O (configuration not stated),.,.,.,.,.,.
C=CCNC(=O)/C(C#N)=C/c1ccccc1OCc1ccc(C(=O)OC)cc1,.,?,.,.,?,.
COc1cc(C(=O)N(Cc2ccc(F)cc2)Cc2ccco2)cc(OC)c1OC,/,.,.,/,/,/
O=C(Nc1ncc(Cc2ccccc2Cl)s1)C1CCCO1 (configuration not stated),1.41µM,12.6µM,9.53µM,3.55µM,?,.
COC(=O)c1cnn(-c2ccc(C(=O)Nc3ccc(C(C)=O)cc3)cc2)c1N,.,/,.,.,/,/
Cc1ccc(NC(=O)CNCc2ccccc2)c(Br)c1,.,.,?,.,?,.
Cc1ccc(S(=O)(=O)c2nc(-c3cccs3)oc2SCC(=O)Nc2cc(C)cc(C)c2)cc1,/,.,.,/,/,/
COc1ccc2c(c1)O/C(=C\c1ccccc1C)C2=O,?,/,13.5µM,.,.,/
O=C(Nc1ccc(C(=O)N2CCOCC2)cc1)c1ccc([N+](=O)[O-])cc1,.,/,.,.,.,/
CC(C)C1N=C(c2ccc3c(c2)OCO3)CC(c2ccccc2O)N1 (configuration not stated),?,.,11µM,?,.,.
CC(C)CC(=O)Nc1nnc(SCc2cc(=O)n3ccccc3n2)s1,/,/,.,/,/,/
O=S(=O)(CCC(F)=C(F)F)c1nnnn1C1CCCCC1,/,.,/,/,/,.
